# High-throughput results from PubChem.
# Hits are enriched below; roughly 4.6% of the tested compounds scored in any of these assays.
# HCV inhibitor: inhibitors of hepatitis C virus infection; Huh7.5.1 HCVcc-Cre infection, luciferase reporter, 44 h; Potency, µM (doses to about 41.8 µM), usual class: inhibitors; 3.4% of 340,000 active; active means well fitted inhibition curve with a large enough effect; inconclusive means small, poorly fitted or top-dose-only effect, or another doubt; inactive means no such curve, though single readings can be large or run the other way
#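 Cells (1,000/well) were plated 4 h before compound, then infected with HCVcc-Cre virus (~0.5 moi). After 44 h further culture, infection was read as luciferase luminescence following a 15 min substrate incubation at room temperature.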
# MARV entry inh: blocks Marburg virus binding to or entry into cells. Marburg virus pseudotyped entry inhibition, cell reporter. Potency, µM (series often up to 37.8 µM), actives largely listed as inhibitors. 1.8% of 300,000 active; calls by dose curve; tested in HEK293 cells
# Vaccinia Venus: inhibitors of vaccinia virus (Venus reporter) | Vaccinia virus Venus reporter expression, fluorescence | Potency, µM (titrated, usually from 36.5 µM), most hits filed as inhibitors | 0.46% of 330,000 active | AID 720580; calls by dose curve; tested in A549 cells; further: nearly all actives have a fitted effect of over 30% in size
# LASV entry inh: blocks Lassa virus binding to or entry into cells; Lassa virus pseudotype entry inhibition, cell reporter; Potency, µM (top dose mostly 37.9 µM), hits mostly inhibitors; 1.2% of 300,000 active; AID 540256; calls by dose curve; tested in HEK293 cells; further: nearly all actives have a fitted effect of over 50% in size
# VACV mCherry inh: vaccinia inhibition (mCherry reporter) | Vaccinia virus mCherry reporter infection, fluorescence | Potency, µM (highest dose often 36.5 µM), most hits filed as inhibitors | 0.63% of 310,000 active; calls by dose curve; tested in A549 cells; further: nearly all actives have a fitted effect of over 35% in size
# Hits are given with their value; - = inactive; ? = inconclusive; . = not tested or not shown; ! = not confirmed by another sample; [ ] = dose if it differs, or a comment.
SMILES,HCV inhibitor,MARV entry inh,Vaccinia Venus,LASV entry inh,VACV mCherry inh
CSc1ncc(C(=O)Nc2cc(C)cc(C)c2)c(-c2ccccc2)n1,.,.,-,-,-
O=C(NCCc1ccccc1)c1ccc2c(c1)CCN2S(=O)(=O)c1ccc(Cl)cc1,.,?,-,?,-
Cc1ccc(CCNC(=O)CN2CCN(Cc3ccc(Cl)cc3)C2=O)cc1,.,-,-,-,-
CCCNC(=O)c1cn(CC)c2cc(N3CCN(C(=O)c4ccco4)CC3)c(F)cc2c1=O,10µM,.,.,.,.
COc1ccc(CC(=O)Nc2ccc(S(=O)(=O)N3CCCCC3)cc2)cc1OC,?,?,-,?,-
CC(O)C1C=CC=CC(=O)OC2CC3OC4C5OC5(C)C(O)CC4(COC(=O)C(O)C(C)CCO1)C2(C)C31CO1 (centres undefined),.,0.13µM,.,.,.
CCCC(C(=O)Nc1cccc(S(=O)(=O)N2CCCC2)c1)c1ccccc1 (centres undefined),?,?,-,7.1µM,?
CCOC(=O)N1C2=NC(C(=O)OC)=C(C(=O)OC)[C@@H]3N(C)c4ccc(OC)cc4[C@]23C[C@H]1C(=O)OC,-,.,-,.,-
COc1ccc(NC(=O)/C=C/c2cc(Br)ccc2OC)cc1,?,-,-,-,.
COc1ccc(-c2nc3cc(C)ccc3cc2CN(C(=O)c2csc(C)n2)C2CC2)cc1OC,.,.,-,.,-
CN(C)CCCN(C(=O)c1ccc2c(c1)CCCC2)c1nc2cc3c(cc2s1)OCO3,?,11.2µM,?,?,?
O=C(NCCc1ccccc1F)c1ccc2c(c1)OCCO2,-,?,-,0.89µM,-
CSC1=NC(C)(C)C=C(/C=C/c2ccc(Cl)cc2Cl)N1,?,?,-,-,-
COc1ccc(OC)c(C2C3=C(COC3=O)Nc3cc4c(cc32)OCO4)c1 (centres undefined),-,0.26µM,.,-,.
CCOC(=O)c1c(C)oc2nc(C)nc(NCC3CCN(Cc4ccc(Cl)cc4)CC3)c12,.,.,-,?,-
O=C(Nc1nc2cc3c(cc2s1)OCO3)c1ccco1,-,?,-,?,-
O=C(Nc1nc(-c2ccccc2)cs1)c1cccs1,?,-,?,?,?
CCC1C(=O)NCCN1Cc1ccc2c(c1)CN(Cc1cccc(OC)c1OC)CCO2 (centres undefined),.,.,-,.,-
COc1ccc(Cc2noc(-c3ccccc3)n2)cc1OC,?,.,-,.,-
CC(=O)c1ccc(OCc2cc(C(=O)N3CCN(C4CCCC4)C(=O)C3)no2)cc1,-,-,-,3.16µM,-
Cc1ccc(NC(=O)CSc2nc3ccccc3c(=O)n2CCCN2CCCCC2)cc1C,14.1µM,?,.,20.6µM,.
Cc1cc(C)n(-c2ccc(C(=O)Nc3ccc(S(=O)(=O)NCc4ccco4)cc3)cc2)n1,3.5µM,13µM!,?,?,?
CCOC(=O)c1cc(-c2ccccc2)n(CCC(=O)NCCc2ccccc2)c1C,.,.,-,11µM,-
CC(=O)Nc1cccc(NS(=O)(=O)c2c(C)noc2C)c1,-,-,?,-,6.3µM
Cc1ccc(S(=O)(=O)N2CCN(C(C(=O)Nc3ccc(F)cc3)c3ccccc3)CC2)cc1 (centres undefined),-,?,-,6.31µM,-
SMILES,HCV inhibitor,MARV entry inh,Vaccinia Venus,LASV entry inh,VACV mCherry inh
CC(C)=CCC/C(C)=C/CNC(=O)C[C@H]1C[C@H](C(=O)N(C(C)C)C(C)C)[C@@]2(C)c3[nH]c4ccc(Cl)cc4c3CCN2C1=O,-,.,?,.,?
CCn1cc(C2=NC(CC(C)C)CO2)c2ccccc21 (centres undefined),10µM,-,?,-,-
CC(OC(=O)Cc1ccsc1)C(=O)Nc1ccc(Cl)cn1 (centres undefined),22µM,-,-,-,-
CCCCC(=O)NC(c1ccc(OC)c(OC)c1)c1c(O)ccc2ccccc12 (centres undefined),-,-,?,?,?
CCC(=O)N1CCc2cc(Br)cc(S(=O)(=O)CCC(=O)Nc3ccc(Cl)cc3)c21,.,-,-,-,-
C[C@H]1CCC/C=C/C2C[C@H](O)CC2[C@H](O)/C=C/C(=O)O1 (some centres undefined),?,0.366µM,?,1.16µM,?
CCOC(=O)c1ccc(CN(Cc2ccc(F)cc2)S(=O)(=O)c2ccc(F)cc2)cc1,.,.,-,-,-
Cc1ccc(C2C=C(c3ccccc3OC(F)F)Nc3ncnn32)cc1 (centres undefined),-,-,-,-,-
COc1ccc(-c2csc(Nc3cccc(C)n3)n2)cc1,?,?,-,?,?
COc1cccc(-c2nc(N3CCN(C)CC3)c3ccccc3n2)c1O,?,?,?,?,10µM
CN(C)S(=O)(=O)c1ccc(-c2csc(N/N=C/c3ccco3)n2)cc1,?,?,-,8.9µM,?
CCCC(=O)Nc1nc(C)c(-c2csc(Nc3cc(OC)ccc3OC)n2)s1,?,.,?,.,-
COc1ccc(-c2csc(Nc3cc(C)ccn3)n2)cc1OC,10µM,?,-,-,?
CCCCn1ccnc1C(=O)c1cc(S(=O)(=O)N2CCOCC2)ccc1C,11µM,?,.,-,.
CC(C)N1CC2=C(OC(N)=C(C#N)C2c2cccnc2)/C(=C/c2cccnc2)C1 (centres undefined),-,-,-,-,-
Cn1c(=O)c2[nH]c(CCCCc3nc4ccccc4[nH]3)nc2n(C)c1=O,-,-,-,-,-
Cc1[nH]c2ccccc2c1/C=N/Nc1nc(Nc2ccc(F)cc2)nc(N2CCOCC2)n1,8.9µM!,?,-,-,-
Cc1nc2c(-c3ccc(F)cc3)cnn2c(N)c1-c1ccccc1,14µM,.,.,.,.
O=C(C[C@H]1C[C@H](C(=O)N2CCOCC2)[C@@]2(CCC3CCCC3)c3[nH]c4cc(-c5ccco5)ccc4c3CCN2C1=O)NCCCn1ccnc1,-,.,10µM,.,-
NC1=NC[C@H](c2ccccc2)N1CCc1cc(C(F)(F)F)cc(C(F)(F)F)c1,?,.,10µM,.,10µM
CCOc1ccc(S(=O)(=O)Nc2ccc3c(c2)N(C(C)=O)CCC3)cc1,.,.,-,?,-
COc1ccccc1/C=C/C(=O)OCC(=O)c1c(N)n(C)c(=O)n(C)c1=O,-,0.89µM,-,-,-
CCSc1nc2ccccc2n1C(=O)/C=C\c1ccc(OC)c(OC)c1,14µM,13µM,?,?,13µM
CCCC[n+]1c(/C=C/c2c(OC)cc(OC)cc2OC)ccc2ccccc21,.,.,-,.,10µM
COc1ccc(NC(=O)CCOc2ccccc2)c(OC)c1,-,?,.,-,.
SMILES,HCV inhibitor,MARV entry inh,Vaccinia Venus,LASV entry inh,VACV mCherry inh
COc1cc(CNCC(C)C)cc(Br)c1OCC(=O)Nc1ccccc1,?,?,.,-,.
CCC(=O)N1CCc2cc(Br)cc(S(=O)(=O)NCCc3ccc(OC)c(OC)c3)c21,.,-,-,-,-
CCCS(=O)(=O)c1c(S(=O)(=O)CCC)c2cc(-c3ccncc3)ccn2c1C(=O)OC,-,5.62µM,-,-,-
CCOC(=O)N1CCC(NC(=O)c2ccc3c(c2)N=C(CC)c2cc(C)ccc2S3)CC1,3.16µM,?,-,?,-
COc1cccc(NC(=O)C2CCC(CNS(=O)(=O)c3ccc4c(c3)CCCC(=O)N4)CC2)c1 (centres undefined),.,.,-,-,-
COc1cc2c(cc1OC)C(COc1ccccc1OC)N(C(=O)c1ccc(S(=O)(=O)N3CCCC3)cc1)CC2 (centres undefined),.,.,-,?,-
CCSc1oc(-c2cccs2)nc1S(=O)(=O)c1ccc(Br)cc1,.,-,-,?,-
